Assay results reported in the supplement of paper PMC13380429.
Structures can show the parent of a compound that is named as a salt.

System: Vero E6 infected with SARS-CoV-2
Test: inhibition of SARS-CoV-2 cytopathic effect; higher = more antiviral protection, active = above 15
Settings: 48 h

Measured: inhibition of SARS-CoV-2 cytopathic effect

OC[C@H]1NC[C@@H](O)[C@@H](O)[C@@H]1O [1-deoxymannojirimycin]
inactive: 1 nM -5.76% | 8.33 nM 0.14% | 100 nM -0.54% | 833.33 nM 1.33% | 10000 nM -0.79%

CCN1C[C@H](C)n2c(c(O)c3c(=O)n(Cc4ccc(F)c(Cl)c4)nc(C(=O)NC)c32)C1=O
inactive: 1 nM -0.8% | 8.33 nM 0.13% | 100 nM -1.06% | 833.33 nM 0.69% | 10000 nM -2.34%

CCCN[C@@H]1CCc2c(OC)cccc2[C@@H]1C
inactive: 1 nM -1.51% | 8.33 nM -1.5% | 100 nM -0.05% | 833.33 nM -0.17% | 10000 nM -3.49%

C[C@H](N)Cc1c[nH]cn1 [alpha-methylhistamine-dihydrobromide-(S)-(+)]
inactive: 1 nM -0.195% | 8.33 nM -0.765% | 100 nM 8.02% | 833.33 nM 1.26% | 10000 nM 2.96%

CCN1CCN(Cc2ccc(Nc3ncc(F)c(-c4cc(F)c5nc(C)n(C(C)C)c5c4)n3)nc2)CC1 [abemaciclib]
inactive: 1 nM -2.71% | 8.33 nM -0.27% | 100 nM -1.26% | 833.33 nM 11.9% | 10000 nM 12.3%

CCCN(C/C=C/I)[C@H]1CCc2ccc(O)cc2C1 [7-hydroxy-PIPAT]
inactive: 1 nM -0.76% | 8.33 nM 0.14% | 100 nM -1.03% | 833.33 nM -0.19% | 10000 nM -1.39%

O=C(O)CC[C@H]1CC[C@@](c2cc(F)ccc2F)(S(=O)(=O)c2ccc(Cl)cc2)CC1
inactive: 1 nM -2.65% | 8.33 nM -0.66% | 100 nM -4.1% | 833.33 nM -7.63% | 10000 nM -8.12%

Cc1cccc(C(=O)O)c1O [hydroxytoluic-acid]
inactive: 1 nM -9.06% | 8.33 nM -7.41% | 100 nM -5.24% | 833.33 nM -2.47% | 10000 nM -10.5%

O=C(NN1C(=O)[C@@H]2[C@@H]3C=C[C@@H]([C@H]4C[C@@H]34)[C@@H]2C1=O)c1ccc(C(F)(F)F)cc1 [tecovirimat]
inactive: 1 nM 1.41% | 8.33 nM 2.44% | 100 nM 2.71% | 833.33 nM 0.04% | 10000 nM -0.46%

CNCc1ccc(C)c(NC(=O)c2ccc(Nc3nc(-c4ccccc4)c4ccccc4n3)cc2)c1
active: 10000 nM 61.3%
inactive: 1 nM -4.56% | 8.33 nM -2.52% | 100 nM -1.92% | 833.33 nM -1.96%

Nc1nc2[nH]cc(CCc3ccc(C(=O)N[C@@H](CCC(=O)O)C(=O)O)cc3)c2c(=O)[nH]1 [pemetrexed]
inactive: 1 nM -1.03% | 8.33 nM 0.64% | 100 nM 1.39% | 833.33 nM -2.48% | 10000 nM -1.3%

CC(C)(C)CC(C)(C)c1ccc(O)c(Cc2ccc(Cl)cc2Cl)c1 [clofoctol]
inactive: 1 nM 3.11% | 8.33 nM 0.06% | 100 nM 2.41% | 833.33 nM 3.05% | 10000 nM -0.97%

NCCCNCCCCNCCCN [spermine]
inactive: 1 nM 1.74% | 8.33 nM -5.72% | 100 nM -0.71% | 833.33 nM -2% | 10000 nM 2.37%

Nc1ccc(S(=O)(=O)Nc2cnc3ccccc3n2)cc1 [sulfaquinoxaline]
inactive: 1 nM -0.58% | 8.33 nM 1.74% | 100 nM -1.77% | 833.33 nM -2.18% | 10000 nM 1.39%

CO[C@@H]1[C@H](O)[C@@H](CO)O[C@H]1n1cnc2c(NC3CCCCC3)ncnc21
inactive: 1 nM -0.97% | 8.33 nM 1.94% | 100 nM 8.69% | 833.33 nM 1.46% | 10000 nM -0.79%

CC(C)(C)NCc1cc(Nc2ccnc3cc(Cl)ccc23)c2c(c1O)CCCC2 [naphthoquine-phosphate]
inactive: 1 nM -1.58% | 8.33 nM -2.22% | 100 nM -0.22% | 833.33 nM -0.36% | 10000 nM -5.14%

CCCn1c(=O)c2nc(-c3ccccc3)[nH]c2n(CCC)c1=O [1,3-dipropyl-8-phenylxanthine]
inactive: 1 nM -3.41% | 8.33 nM -2.62% | 100 nM -2.96% | 833.33 nM -3.56% | 10000 nM -1.61%

O=c1c2ccccc2oc2ccccc12 [xanthone]
inactive: 1 nM 1.22% | 8.33 nM 1.53% | 100 nM 1.84% | 833.33 nM -0.86% | 10000 nM -3.12%

C[C@@H]1CC[C@H]2C(C)(C)[C@H]3C[C@@]12CC[C@@]3(C)O [cedrol]
inactive: 1 nM -1.18% | 8.33 nM -3.1% | 100 nM -1.28% | 833.33 nM -1.1% | 10000 nM -1.09%

O=C(Nc1ccc(-c2ccncc2)cc1)N[C@H](CO)c1ccccc1
inactive: 1 nM -3.49% | 8.33 nM 2.37% | 100 nM -1.14% | 833.33 nM -0.94% | 10000 nM -7.89%

Oc1ccc(-c2nc(-c3ccc(F)cc3)c(-c3ccncc3)[nH]2)cc1
inactive: 1 nM 0.33% | 8.33 nM 1.64% | 100 nM -1.29% | 833.33 nM 2.83% | 10000 nM 8.91%

CN1CCOC(c2ccccc2)c2ccccc2C1 (stereo not given) [nefopam]
inactive: 1 nM 1.99% | 8.33 nM 0.54% | 100 nM 2.72% | 833.33 nM -1.03% | 10000 nM -1.47%

C[C@]1(c2nc3c(C(N)=O)cccc3[nH]2)CCCN1 [veliparib]
inactive: 1 nM 3.9% | 8.33 nM 7.83% | 100 nM 5.13% | 833.33 nM 4.23% | 10000 nM 8.58%

CN1CCN(c2cccc3[nH]c(=O)oc23)CC1 [pardoprunox]
inactive: 1 nM 0.73% | 8.33 nM 1.76% | 100 nM 3.14% | 833.33 nM -2.14% | 10000 nM 1.85%

C[C@@H](Oc1ccc2[nH]nc(/C=C/c3cnn(CCO)c3)c2c1)c1c(Cl)cncc1Cl
inactive: 1 nM -0.14% | 8.33 nM -0.97% | 100 nM -1.04% | 833.33 nM -13.8% | 10000 nM -14.7%

COc1ccc2c(NC(=O)Nc3cccc(C(F)(F)F)n3)ccnc2c1
inactive: 1 nM 1.28% | 8.33 nM 1.81% | 100 nM 2.91% | 833.33 nM 10.2% | 10000 nM 11.1%

NCCS [cysteamine]
inactive: 1 nM 1.07% | 8.33 nM 0.1% | 100 nM 0.28% | 833.33 nM -1.61% | 10000 nM -4.62%

CC(C)(C)c1ccc(C(=O)CCCN2CCC(OC(c3ccccc3)c3ccccc3)CC2)cc1 [ebastine]
inactive: 1 nM 0.86% | 8.33 nM 1.48% | 100 nM 0.7% | 833.33 nM -2.23% | 10000 nM -4.94%

CC[C@H](CO)Nc1nc(NCc2ccccc2)c2ncn(C(C)C)c2n1 [roscovitine]
inactive: 1 nM 1.02% | 8.33 nM 2.46% | 100 nM -0.4% | 833.33 nM -1.46% | 10000 nM -0.57%

Cc1ncc(CSSCc2cnc(C)c(O)c2CO)c(CO)c1O [pyritinol]
inactive: 1 nM -0.56% | 8.33 nM 1.16% | 100 nM 2.92% | 833.33 nM 1.42% | 10000 nM 0.94%

Cc1ccc(C(=O)Nc2ccc(S(=O)(=O)O)c3cc(S(=O)(=O)O)cc(S(=O)(=O)O)c23)cc1NC(=O)c1cccc(NC(=O)Nc2cccc(C(=O)Nc3cc(C(=O)Nc4ccc(S(=O)(=O)O)c5cc(S(=O)(=O)O)cc(S(=O)(=O)O)c45)ccc3C)c2)c1 [suramin]
inactive: 1 nM 0.16% | 8.33 nM 0.17% | 100 nM 0.66% | 833.33 nM -0.75% | 10000 nM 1.44%

CCOc1ccc(Nc2nc(-c3c(C)nc4ccccn34)cs2)cc1
inactive: 1 nM -1.73% | 8.33 nM -0.39% | 100 nM -1.68% | 833.33 nM 2.2% | 10000 nM 1.71%

O=C(CN1CCNCC1)NC1CCCCC1 [esaprazole]
inactive: 1 nM -1.96% | 8.33 nM -1.47% | 100 nM -0.45% | 833.33 nM -0.95% | 10000 nM -1.46%

C/C(O)=C(\C#N)C(=O)Nc1cc(Br)ccc1Br
inactive: 1 nM 0.38% | 8.33 nM 0.96% | 100 nM -1.74% | 833.33 nM 2.02% | 10000 nM 1.5%

Cn1c(=O)c2c(ncn2CCOC(=O)C(C)(C)Oc2ccc(Cl)cc2)n(C)c1=O [etofylline-clofibrate]
inactive: 1 nM 4.94% | 8.33 nM 3.79% | 100 nM 1.68% | 833.33 nM 2.56% | 10000 nM -0.53%

CC(=C(CCOC(=O)C(C)C)SSC(CCOC(=O)C(C)C)=C(C)N(C=O)Cc1cnc(C)nc1N)N(C=O)Cc1cnc(C)nc1N (stereo in doubt) [sulbutiamine]
inactive: 1 nM 2% | 8.33 nM 2.05% | 100 nM 3.99% | 833.33 nM -4.07% | 10000 nM -4.54%

O=C1c2ccccc2-c2c(NCCc3ccccc3)c(=O)[nH]c3cccc1c23
inactive: 1 nM -0.39% | 8.33 nM 1.98% | 100 nM 0.01% | 833.33 nM 2.52% | 10000 nM 1.12%

CCOC(=O)[C@@H](C)Oc1cccc2c(=O)n(CC(=O)Nc3ccc4c(c3)OCCO4)ccc12
inactive: 1 nM -1.29% | 8.33 nM 1.77% | 100 nM 0.7% | 833.33 nM -5.6% | 10000 nM -5.98%

CS(=O)(=O)OC[C@H](O)[C@@H](O)COS(C)(=O)=O [treosulfan]
inactive: 1 nM 0.41% | 8.33 nM 0.48% | 100 nM -0.46% | 833.33 nM 0.71% | 10000 nM 1.56%
